“And” between values parts separate entries of the source, which are not always exact repeats. Equal values may be shown once. Results filed as inconclusive are left out. Values without a mark were called inactive. The source made the active and inactive calls. Calls follow the shape of the dose curve; as a rule, active = well fitted cell-killing curve with a large enough effect; inconclusive = small, poorly fitted or top-dose-only effect; inactive = no such curve, though single readings can be large or run the other way.
Assay: qHTS of pediatric cancer cell lines to identify multiple opportunities for drug repurposing: Primary screen for SK-N-MC cells (AID 1347093)
Conditions: SK-N-MC viability, CellTiter-Glo luminescence, 48 h; series mostly up to 46 µM; activity change, negative = cytotoxic: at the top concentration
Description: Drug repurposing or repositioning has been offered as a strategy for drug development in oncology programs. This approach has special potential for childhood cancers and other rare or orphan diseases, where the expected return on new drug development has been a disincentive to pharmaceuticals.
In this project we exploit the poly-pharmacology of drugs to discover new indications via phenotypic screening of a panel of 19 well-characterized cell lines derived from solid tumors seen in children and adolescents. The goal is to identify approved drugs with previously unrecognized anticancer properties that has the potential to reveal new mechanisms and biological processes involved in carcinogenesis or drug resistance. We employed a titration-based paradigm (quantitative high-throughput screening or qHTS), where all compounds were tested at multiple concentrations for their effect on cell viability. Concentration-response curves (CRCs) were derived directly from the primary screen, and both potency and efficacy values were used to identify compounds with robust bioactivity profiles. We screened the NIH Chemical Genomics Center (NCGC) Pharmaceutical Collection (NPC) and Mechanism Interrogation Plate (MIPE) small molecule collections of approved and investigational compounds against these cell lines; and measured metabolically active cells after 48 hours of compound treatment as a proxy for cell viability.
Assay Submitter: Nathalia J. Martinez, National Center for Advancing Translational Sciences, National Institutes of Health, Rockville, MD, USA; email: natalia.martinez@nih.gov
[1] Shen, M et al. Quantitative high-throughput phenotypic screening of pediatric cancer cell lines identifies multiple opportunities for drug repurposing. Oncotarget 2017 Dec 19;9(4):4758-4772. PMID 29435139.
The cells were obtained from University of North Carolina (UNC), Pediatric Preclinical Testing Program (PPT), and Coriell Institute (CI).
qHTS cell viability assay:
Cells were assayed in growth media at a density of 500-1,000 cells/well. Five microliters of cells were dispensed into 1,536-well, white, solid-bottom, TC-treated plates (Greiner Bio One) using a multidrop dispenser and incubated at 37 degrees C, 5% CO2, under a humidified atmosphere for 5 hours. Twenty-three nanoliters of compounds and controls (neutral control DMSO or positive control bortezomib at final concentration of 2.3 µM) were subsequently transferred by Kalypsys pintool. For primary screens, the MIPE collection was tested at 11-point dilutions (final concentrations range from 0.78 nM to 46 µM) and the NPC collection at 8-point dilutions (final concentrations range from 0.59nM to 46 µM). Compounds tested in follow-up screens were assayed at 11-point dilutions. Cells were incubated for 48 hours, followed by addition of 3 uL of CellTiter-Glo (Promega). After a 15 min incubation at room temperature, samples were analyzed for luminescence intensity using a ViewLux High-throughput CCD imager equipped with clear filters.
Potency is read from the fitted curve at half-maximal effect.

Compound | Potency | activity change, negative = cytotoxic
COc1cc2ncnc(Nc3ccc(F)c(Cl)c3)c2cc1OCCCN1CCOCC1 | 1.91 µM (active) and 26.6 µM (active) | 
CCN(CC)CCOC(=O)c1ccc(N)cc1 |  | -3.67%
CN(C)c1cc(NC(=O)CNC(C)(C)C)c(O)c2c1C[C@@H]1C[C@H]3[C@H](N(C)C)C(=O)C(C(N)=O)=C(O)[C@@]3(O)C(=O)C1=C2O |  | -11.7%
CC1(C)CCC[C@@]2(C)[C@@H]1CC[C@@]1(C)OC(=O)C[C@H]21 | 8.33 µM (active) | 
CN1[C@@H]2CCC[C@@H]1CC(NC(=O)c1nn(C)c3ccccc13)C2 (stereo not given in full) |  | -16.9%
O=C(NCCN1CCOCC1)c1ccc(Cl)cc1 |  | 2.98%
CS(=O)c1ccc(-c2nc(-c3ccc(F)cc3)c(-c3ccncc3)[nH]2)cc1 (stereo not given) | 8.55 µM (active) | 
O=C(O)Cc1cccc2ccccc12 | inactive | 
c1cc(-c2sc(-c3ccncc3)c(-c3ccncc3)c2-c2ccncc2)ccn1 | 20.9 µM (active) | 
CCc1ccc(OCc2ccccc2C(=O)Nc2ccc3nc(C)cc(N)c3c2)cc1 | 5.9 µM (active) | 
Cc1nnc(C(C)C)n1C1C[C@H]2CC[C@@H](C1)N2CC[C@H](NC(=O)C1CCC(F)(F)CC1)c1ccccc1 (stereo not given in full) | 4.18 µM (active) | 
CC(C)(C)C(=O)Oc1ccc2c(c1)nc(NC(=O)c1cccc([N+](=O)[O-])c1)n2CCCO | 20.9 µM (active) | 
O=c1c(O)c(-c2ccc(O)cc2)oc2cc(O)cc(O)c12 | 11.8 µM (active) | 
O=C(O)c1ccc(-c2cc3cccnc3c(-c3ccc4nonc4c3)n2)cc1 | 3.32 µM (active) | 
CCC(=O)NC[C@H](Cc1ccc(OCCc2nc(-c3ccccc3)oc2C)cc1)NC(C)=CC(=O)c1ccc(C(F)(F)F)cc1 | 2.35 µM (active) | 
CCOC(=O)O[C@]1(C(=O)OCCl)CC[C@@H]2[C@H]3CCC4=CC(=O)C=C[C@]4(C)[C@@H]3[C@@H](O)C[C@@]21C |  | 54.5%
CO[C@H]1C=CC=C(C)C(=O)NC2=CC(=O)C(NCCN(C)C)=C(C[C@@H](C)C[C@H](OC)[C@@H](O)[C@@H](C)C=C(C)[C@@H]1OC(N)=O)C2=O | 0.187 µM (active) | 
COc1ncc(-c2ccc3nccc(-c4ccnnc4)c3c2)cc1NS(=O)(=O)c1ccc(F)cc1F | 0.001 µM (active) | 
Cc1ccccc1C(C(=O)NC1CCCCC1)N(C(=O)Cn1ccnc1C)c1cccc(F)c1 (stereo not given) | 23.5 µM (active) | 
CC(=O)N[C@@H](CS)C(=O)O |  | -2.84%

Compound | Potency | activity change, negative = cytotoxic
CN1CCN(CCOc2cc(OC3CCOCC3)c3c(Nc4c(Cl)ccc5c4OCO5)ncnc3c2)CC1 | 11.8 µM (active) | 
CCOC(CN1C(=O)[C@](CC(=O)Nc2ccc(C)cc2)(NC(=O)Nc2ccc(C)cc2)c2ccccc21)OCC | 11.8 µM (active) | 
CNC(=O)c1ccc2cc(C3(O)CCn4cncc43)ccc2c1 (stereo not given) |  | -5.5%
Cc1c(O)cccc1C(=O)N[C@@H](CSc1ccccc1)[C@H](O)CN1C[C@H]2CCCC[C@@H]2C[C@@H]1C(=O)NC(C)(C)C | 16.6 µM (active) | 
C[N+](C)(C)CCCCCC[N+](C)(C)C |  | 1.92%
COc1cccc([C@@H](C)NCCCc2ccccc2Cl)c1 | 11.8 µM (active) | 
CCN(CC)CCOc1ccc(C(=C(Cl)c2ccccc2)c2ccccc2)cc1 | 14.8 µM (active) | 
CC(=Cc1ccccc1)C=C1SC(=S)N(CC(=O)O)C1=O | 13.2 µM (active) | 
Nc1ncnc2c1nc(Cl)n2[C@@H]1O[C@H](CO)[C@@H](O)[C@@H]1O | 26.4 µM (active) | 
CCCCCNC(=O)N1CCC(CN(Cc2ccc(Cl)cc2)Cc2ccc([N+](=O)[O-])s2)C1 (stereo not given) | 9.35 µM (active) | 
CC(=O)Oc1cc2c(s1)CCN(C(C(=O)C1CC1)c1ccccc1F)C2 (stereo not given) | 1.32 µM (active) | 
CC(=O)c1ccc(S(=O)(=O)NC(=O)NC2CCCCC2)cc1 |  | -23.5%
COc1cc(NC(=O)c2ccc(-c3ccc(Cl)cc3)o2)cc(OC)c1 | 1.32 µM (active) | 
O=c1c(-c2ccc(O)cc2)coc2cc(O[C@@H]3O[C@H](CO)[C@H](O)[C@H](O)[C@H]3O)ccc12 |  | -18.5%
Cc1cccc(C)c1OCC(C)N (stereo not given) |  | -11.2%
CCN(CC)CCNC(=O)c1ccc(N)cc1 |  | 4.38%
CC(C)C(C)C=CC(C)C1CCC2C3=CC=C4CC(O)CCC4(C)C3CCC21C (stereo not given) |  | 34.3%
CCOC1OC(=O)C[C@H]1NC(=O)[C@@H]1CCCN1C(=O)[C@@H](NC(=O)c1ccc(N)c(Cl)c1)C(C)(C)C (stereo not given in full) | 14.8 µM (active) | 
COc1ccc(-c2oc3c(CC=C(C)C)c(OC4O[C@H](CO)[C@@H](O)[C@H](O)[C@@H]4O)cc(O)c3c(=O)c2OC2O[C@@H](C)[C@H](O)[C@@H](O)[C@@H]2O)cc1 (stereo not given in full) | 10.5 µM (active) | 
COC(=O)C1=CO[C@@H](O)[C@@H]2C(CO)=CC[C@@H]12 | 29.6 µM (active) | 

Source: PubChem BioAssay (NCATS)
